Sampled rows, rich in hits. Any-hit rate of the full collection: about 2.3%.
Coupling enz: coupling enzyme interference in Giardia aldolase counter-screen. coupling enzyme system counterscreen, AmpLite Red fluorescence. activity change, negative = inhibition, % at 58.2 µM, hits read low. 290,000 tested, 0.67% active. AID 2472; in the data active means activity change below about -30%
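Counterscreen of the coupled detection system alone, without aldolase: glyceraldehyde-3-phosphate coupling enzymes plus AmpLite Red readout. Compounds at 57.5 uM final, 10 min RT preincubation, 20 min RT reaction, fluorescence 525/598 nm.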
USP1 inh: blocks the human USP1/UAF1 deubiquitinase complex; recombinant USP1/UAF1, Ub-Rhodamine cleavage fluorescence; 390,000 tested, 0.23% active; Potency, µM (doses to about 57.1 µM), actives largely listed as inhibitors; O94782; AID 743255; further: nearly all actives have a fitted effect of over 60% in size
Target sequence (O94782 whole entry, looked up): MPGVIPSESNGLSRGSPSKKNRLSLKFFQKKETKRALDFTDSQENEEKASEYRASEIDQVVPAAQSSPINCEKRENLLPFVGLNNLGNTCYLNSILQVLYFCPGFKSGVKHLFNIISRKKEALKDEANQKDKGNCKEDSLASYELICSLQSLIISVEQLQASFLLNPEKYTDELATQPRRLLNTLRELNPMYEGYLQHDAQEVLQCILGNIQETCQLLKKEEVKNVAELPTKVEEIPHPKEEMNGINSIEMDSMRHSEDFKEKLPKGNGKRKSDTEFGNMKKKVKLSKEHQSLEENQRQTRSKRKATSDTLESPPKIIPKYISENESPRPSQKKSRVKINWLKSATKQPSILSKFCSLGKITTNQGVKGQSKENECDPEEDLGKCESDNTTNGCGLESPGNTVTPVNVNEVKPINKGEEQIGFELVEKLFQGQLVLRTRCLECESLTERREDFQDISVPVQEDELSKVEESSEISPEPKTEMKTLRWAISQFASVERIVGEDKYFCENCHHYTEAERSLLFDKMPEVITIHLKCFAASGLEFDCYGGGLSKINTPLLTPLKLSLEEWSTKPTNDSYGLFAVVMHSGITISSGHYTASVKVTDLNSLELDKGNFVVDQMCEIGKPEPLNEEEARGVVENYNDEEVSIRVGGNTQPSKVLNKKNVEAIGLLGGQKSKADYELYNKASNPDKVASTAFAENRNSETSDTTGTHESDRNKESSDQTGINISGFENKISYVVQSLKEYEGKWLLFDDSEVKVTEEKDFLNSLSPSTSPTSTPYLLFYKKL
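High-throughput fluorogenic screen: 1nM USP1/UAF1 complex, Ub-Rho substrate 150nM final, 50mM HEPES pH 7.8 with 0.5mM EDTA, 0.1 mg/ml BSA, 1mM TCEP and 0.01% Tween-20.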
Tau FP inhib: blocks human tau fibril formation measured by polarization | P10636 | K18 P301L tau heparin fibrillization, Alexa594 FP, 6 h | Potency, µM (top dose mostly 57.7 µM), hits mostly inhibitors | 280,000 tested, 0.39% active | AID 1468; further: nearly all actives have a fitted effect of over 55% in size
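Heparin (20 uM) drove fibril formation of recombinant tau K18 P301L, 15 uM unlabeled with 0.24 uM Alexa 594 label, for 6 hr at 37 C in 100 mM sodium acetate pH 7. Fluorescence polarization (555/632 nm) read 1 hr after 30 uM ThT.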
Tau ThT inhib: blocks human tau fibril formation measured by thioflavin T | P10636 | recombinant tau K18 P301L, heparin-induced fibrillization, ThT fluorescence | Potency, µM (series often up to 57.4 µM), actives largely listed as inhibitors | 270,000 tested, 2.1% active | AID 1460; further: nearly all actives have a fitted effect of over 55% in size
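Aggregation was driven by heparin (20 uM final) acting on recombinant tau […] bearing P301L in 100 mM sodium acetate pH 7; fibrils were detected with Thioflavin T.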
Tau fluor cs: counter-screen for tau fibril formation inhibitors | 280,000 tested, 0.93% active | Potency, µM (titrated, usually from 57.7 µM) | tau K18 P301L Alexa594 fluorescence, heparin fibrillization; further: nearly all actives have a fitted effect of over 55% in size
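Human tau K18 P301L (15 uM unlabeled, 0.24 uM Alexa 594-labeled) in 100 mM sodium acetate pH 7 with 20 uM heparin, 6 hr at 37 C. ThT 30 uM added, 1 hr ambient; Alexa 594 FP and total fluorescence read at 555/632 nm.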
Hits are given with their value; 0 = inactive; ? = inconclusive; - = no result shown; ! = not confirmed by another sample; [ ] = another dose, or the depositor's remark. Unless noted, the call rests on the fitted dose curve; in most records, active means well fitted curve in the direction sought with a large enough effect; inconclusive means small, poorly fitted or top-dose-only effect, or another doubt; inactive means no such curve, though single readings can be large; an effect the other way counts as inactive or inconclusive.

SMILES	Coupling enz	USP1 inh	Tau FP inhib	Tau ThT inhib	Tau fluor cs
COc1cc2c(cc1OC)-c1c(OC)c(OC)cc3c1[C@H](C2)N(C)CC3	-34	?	0	?	0
O=C1NC(=O)N(CCc2ccc(F)cc2)C(=O)/C1=C\C=C\c1ccccc1	0	0	?	28µM	0
CCOc1cc(/C=N/NC(=O)c2cccs2)ccc1OC(=O)N1CCOCC1	0	0	0	?	0
COC(=O)/C(C)=C\CC12OC(C)(C)C3CC(C=C4C(=O)c5c(OC)c6c(c(CC=C(C)C)c5OC431)OC(C)(CCC=C(C)C)C=C6)C2=O (centres undefined)	0	-	?	28µM	0
O=C1NC(=O)N(c2ccc(Cl)cc2)C(=O)/C1=C\c1ccc(Sc2nc3ccccc3[nH]2)o1	0	?	?	14µM	0
Cc1ccc(F)cc1NC(=O)c1ccc(Cn2nc(N3CCN(c4ccccc4)CC3)ccc2=O)o1	-	?	0	?	0
Cc1nn(Cc2ccccc2)c2c1C(c1ccco1)C(C#N)=C(N)O2 (centres undefined)	0	0	?	?	0
CN1C(=O)C(Cc2ccsc2)C(=O)N(C)C1=O	0	0	32µM	25µM	0
Cc1cc(C)cc(NC(=O)CSc2oc(-c3cccs3)nc2S(=O)(=O)c2ccc(Br)cc2)c1	-	0	0	0	?
CCOc1ccc(-c2nc3ccc(-c4nc5ccc(N6CCN(C)CC6)cc5[nH]4)cc3[nH]2)cc1	0	-	0	2.8µM	?
COC(=O)[C@]1(C)CC[C@@]2(C)CC[C@@]3(C)C4=CC=C5C(=CC(=O)C(O)=C5C)[C@@]4(C)CC[C@@]3(C)C2C1 (some centres undefined)	0	-	?	28µM	?
Cc1ccc(C(=O)Nc2c(C(=O)Nc3ccc(C)c(C)c3)sc3nc(C)cc(C)c23)cc1	-	0	0	?	?
CC(=O)Oc1c2c(c(CC=C(C)C)c3c1C(=O)C1=CC4CC5C(C)(C)OC(C/C=C(\C)C(=O)O)(C4=O)[C@]15O3)OC(C)(CCC=C(C)C)C=C2 (some centres undefined)	0	-	10µM	7.1µM	?
CC(C)c1ccc(N2C(=O)NC(=O)/C(=C/c3cnc(-c4ccccc4)nc3)C2=O)cc1	0	0	?	16µM	0
O=C(Cc1cc(=O)[nH][nH]1)N/N=C/c1cccc2ccccc12	0	0	?	3.2µM	?
CN1C[C@H](C(=O)N[C@]2(C)O[C@@]3(O)[C@H]4CCCN4C(=O)[C@H](Cc4ccccc4)N3C2=O)C[C@H]2c3cccc4[nH]cc(c34)C[C@@H]21	0	-	0	?	7.1µM[quencher]
COc1ccc(-c2oc3cc(OC)ccc3c(=O)c2O)cc1	0	-	?	0	0
COC(=O)C1C=C2c3cccc4[nH]cc(c34)CC2N(C)C1 (centres undefined)	-34	-	?	18µM	?
O=C(CSc1ccccn1)Nc1cccc2ccccc12	-77	0	0	?	0
CCOC(=O)[C@]1(C#N)[C@@H]2C=CC(C(C)=O)=CN2[C@@H](C(N)=O)[C@@H]1c1ccsc1	0	?	?	32µM	0
CCCCCCCCCC[n+]1cccc([C@@H]2CCCN2C)c1	0	-	-	-	-
C=CCN1C(=O)NC(=O)/C(=C/C=C/c2ccccc2)C1=O	0	0	?	28µM	0
O=C1NC(=O)N(Cc2ccccc2)C(=O)/C1=C/c1cnc(-c2ccccc2)nc1	0	0	?	?	0
COc1cccc([C@@]2(O)CCCCC2CN(C)C)c1 (some centres undefined)	0	-	-	-	-
CN(C)c1ccc(C2CC(c3c(O)n(C4CCCCC4)c(=O)[nH]c3=O)=Nc3ccccc3S2)cc1 (centres undefined)	-	?	0	0	0
SMILES	Coupling enz	USP1 inh	Tau FP inhib	Tau ThT inhib	Tau fluor cs
Cc1ncc(CO)c2c1Oc1nc(-c3ccccc3Cl)nc(SCc3ccccc3F)c1C2	-	?	0	0	0
CC(C)[C@@]1(NC(=O)[C@@H]2C[C@H]3c4cccc5[nH]cc(c45)C[C@@H]3N(C)C2)O[C@@]2(O)[C@H]3CCCN3C(=O)[C@H](Cc3ccccc3)N2C1=O	0	-	0	?	13µM[quencher]
CCC(C)(C)O	0	-	-	-	-
CSc1ncc(/C=C2/C(=O)NC(=O)N(c3ccc(C(C)C)cc3)C2=O)cn1	0	0	?	25µM	0
COc1ccc(-n2c(=S)[nH]c3c(sc(=S)n3-c3ccccc3)c2=O)c(OC)c1	0	0	?	32µM	0
CC(C)C(C)/C=C/C(C)C1CCC2C3=CC=C4CC(O)CCC4(C)C3CCC21C (centres undefined)	0	-	0	?	0
C=CCN1C(=O)NC(=O)/C(=C/c2ccc(OC)c(CSc3ccccn3)c2)C1=O	0	0	0	?	0
O=C(O)CC1OCC=C2CN3CCC45C6=CC(=O)C(=O)C([N+](=O)[O-])=C6NC4C1C2CC35 (centres undefined)	-92	5µM	?	7.1µM	?
Cc1ccc2nc(N3CCN(C)CC3)[nH]c2c1	0	0	0	0	0
CCC(CO)NC(=O)C1C=C2c3cccc4[nH]cc(c34)CC2N(C)C1 (centres undefined)	0	0	0	0	0
O=C(Nc1ccc(Cl)c(C(F)(F)F)c1)NC1CC2CCCC(C1)N2Cc1ccccc1 (centres undefined)	0	0	28µM	0	?
Clc1cccc(/C=N\Nc2nccs2)c1	0	0	0	?	18µM[quencher]
N#CC1=C(N)Oc2c(c(=O)sc3ccccc23)C1c1ccncc1 (centres undefined)	0	0	0	?	0
COc1cc(/C=C2\C(=O)NC(=O)N(c3ccccc3)C2=O)c([N+](=O)[O-])cc1OC	0	0	0	?	0
CC[C@@H](CO)NC(=O)[C@@H]1C=C2c3cccc4c3c(cn4C)C[C@H]2N(C)C1	-56!	?	?	25µM!	?
O=C(/C=C/c1c[nH]c2ccccc12)c1c(O)n(CCc2ccccc2)c(=O)[nH]c1=O	0	25µM	?	?	?
O=C(NCc1ccc(Cl)cc1)C(=O)NCC(c1cccnc1)N1CCN(c2ccccc2)CC1 (centres undefined)	-	?	0	0	0
O[N+]1=CC=CCC1=S.On1ccccc1=S.[Zn]	-42	-	?	?	0
COc1cc(/C=C2\C(=O)NC(=O)N(c3ccccc3)C2=O)cc(OC)c1O	-33	0	?	?	0
CC(C)C[C@H]1C(=O)N2CCC[C@H]2[C@]2(O)O[C@](NC(=O)[C@@H]3C=C4c5cccc6[nH]cc(c56)C[C@H]4N(C)C3)(C(C)C)C(=O)N12	-	18µM	-	-	-
CN1C(=O)C(Cc2ccccc2)C(=O)N(C)C1=O	-	0	-	-	-
O=C(Oc1ccccc1)N1CCC[C@@]2(CCN(C(c3ccccc3)c3ccccc3)C2)C1	-34	-	-	-	-
O=C(O)CC1OCC=C2CN3CCC45c6ccccc6NC4C1C2CC35 (centres undefined)	0	0	0	0	0

Source: PubChem (National Center for Advancing Translational Sciences (NCATS))
